In PubChem BioAssay (NCI):
About 83,000 compounds went through this panel and 20% of them were active in at least one assay; those are over-represented in the sample as a whole.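 Single-dose data. Exposure time 48 hours. Values below 10 considered active.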 Activity calls are given as the source filed them.

Tested on: HL-60(TB) leukemia
Assay: NCI-60 one-dose screen, 48 h (100 = growth as untreated, 0 = no growth, -100 = all killed)
Conditions: 10 µM unless noted

Row | SMILES | growth
1 | CC1=CC(C)(C)NC(=S)N1c1ccc(S(=O)(=O)O)c2cccc(S(=O)(=O)O)c12 | 106% (inactive)
2 | Cc1ccccc1NC(=O)N/C(N)=N/c1nc(-c2cccc([N+](=O)[O-])c2)cs1 | 6.06% (active)
3 | N=c1nc(N2CCCCC2)cc(N)n1O | 92.4% (inactive)
4 | Cc1ccc(Sc2ccccc2N)cc1 | 115% (inactive)
5 | O=[N+]([O-])c1cnc(N2CCN(CC3CC3)CC2)nc1N1CCN(CC2CC2)CC1 | 99.2% (inactive)
6 | CN1CCN(c2nc(-c3ccncc3)nc3sc4c(c23)CCCCCC4)CC1 | 88.3% (inactive)
7 | COc1ccc(S(=O)(=O)c2ccc(C(N)=O)cc2)cc1NC(=O)c1[nH]c(C)c2c1CCCCC2=O | 4.2% (active)
8 | COc1ccc2nc3ccccc3c(NCCNCC(C)O)c2c1 (stereo not given) | 14.2% (inactive)
9 | CCOC(=O)c1c(C)cc(=O)oc1C | 105% (inactive)
10 | Cl | 107% (inactive)
11 | c1cnc2nc3c(cc2c1)oc1ccccc13 | 96.4% (inactive)
12 | CC(C)n1nc(-c2ccc3oc(N)nc3c2)c2c(N)ncnc21 | 11.4% (inactive)
13 | CC(=O)Nc1ccc(S(=O)(=O)c2ccnc3cc(Cl)ccc23)cc1 | 87% (inactive)
14 | CN(C)c1ccc(/C=C/C2=[N+](C)c3ccccc3C2(C)C)cc1 | -18.4% (active)
15 | Cc1ccc(-c2cn3cc([N+](=O)[O-])ccc3n2)cc1 | 47.7% (inactive)
16 | COc1ccc(C2CC(=O)Nc3c2c(C)nn3-c2nc3ccccc3[nH]2)cc1OC (stereo not given) | 31.9% (inactive)
17 | COc1ccc(C/C(C)=C(\c2ccc(Cl)cc2)c2ccc(OCCN3CCCCC3)cc2)cc1 | 91.8% (inactive)
18 | Cc1ccccc1NC(=O)CN(C)C | 87.9% (inactive)
19 | Nc1nc(-c2cc3c(cc2Cl)NC(=O)/C3=C/c2ccc(Cl)cc2)cs1 | -11.7% (active)
20 | C=CC(=O)Nc1cccc(Oc2nccc(Nc3nnc(C4CC4)s3)n2)c1 | 78% (inactive)

Row | SMILES | growth
21 | Cn1c(=O)c2[nH]c(SCC(=O)Nc3ccc(C(=O)/C=C/c4ccccc4Cl)cc3)nc2n(C)c1=O | 98.6% (inactive)
22 | COc1ccc(C(Cc2ccccc2)NCCN2CCOCC2)cc1 (stereo not given) | 93.8% (inactive)
23 | CN(C)CCN1C(=O)c2cccc3c(-c4ccc(-c5nc6c7ccccc7c7ccccc7c6[nH]5)cc4)ccc(c23)C1=O | 90.7% (inactive)
24 | CC(C)[C@@H](C)/C=C/[C@@H](C)[C@H]1CCC2=C3C=CC4=CC(=O)CC[C@]4(C)[C@H]3CC[C@@]21C | 93.9% (inactive)
25 | C#Cc1cccc(NC(=O)c2ccccc2NC(=O)C=C)c1 | 97.7% [8.25 µM] (inactive)
26 | O=C1NC(=O)C(Cc2ccccc2)(Cc2ccccc2)N1 | 122% (inactive)
27 | CCCCCN(CCCCC)CC(O)c1c(Cl)ccc2ccccc12 (stereo not given) | 87.6% (inactive)
28 | CCN1C(=O)N(CC)C2C1NC(=S)N2/N=C/C=C/c1cccs1 (stereo not given) | -41.3% (active)
29 | CCOC(=O)Cc1cc(Br)c(OCc2ccccc2)c(Br)c1 | 71.7% (inactive)
30 | COc1ccc(-c2nnc(COc3ccc(NC(=O)Nc4ccccc4)cc3F)o2)cc1 | 86.8% (inactive)
31 | COc1ccc(OC)c2c1C(=O)CC2C (stereo not given) | 103% (inactive)
32 | Cc1ccccc1-c1cc(Cc2ccc(F)cc2)c(=O)[nH]n1 | 54.2% (inactive)
33 | C=C(C)[C@@H]1C[C@H](O)Cc2cc(F)ccc2N1 | -20.3% (active)
34 | CC1OC(Oc2c(-c3ccc(O)c(O)c3)oc3cc(O)cc(O)c3c2=O)C(O)C(O)C1O (stereo not given) | 106% (inactive)
35 | CCCCNC(=O)Oc1ccc(/C(=C(/C)Cc2ccc(OC)cc2)c2ccc(OCCN3CCCCCC3)cc2)cc1 | 33.9% (inactive)
36 | COc1ccc2c(c1)CCCC21C(=O)Nc2c(Cl)cccc21 (stereo not given) | 33.9% (inactive)
37 | O=S(=O)(N=C1C(Cl)=C(Cl)C(=NS(=O)(=O)c2ccccc2)C(Cl)=C1Cl)c1ccccc1 | 48.5% (inactive)
38 | c1cc2ccc3cc2cc1CNCCN1CCNCc2ccc4ccc(cc4c2)CNCCN(CCNC3)CCNCc2ccc3ccc(cc3c2)CNCC1 | -38.7% (active)
39 | Nc1ccc(Nc2nccc(-c3ccc4ccccc4c3)n2)cc1 | 21.2% (inactive)
40 | CN(C)CCOC(=O)Nc1ccccc1Cl | 112% (inactive)
